# Values joined by “and” are separate entries in the source; they are usually repeats but may differ in a detail not shown here. Equal entries are not always repeated. Results filed as inconclusive are left out. Entries that show only a call come without a potency. Active and inactive are the calls of the source. Unless noted, calls follow the shape of the dose curve; as a rule, active = well fitted curve in the direction sought with a large enough effect; inconclusive = small, poorly fitted or top-dose-only effect, or another doubt; inactive = no such curve, though single readings can be large; an effect the other way counts as inactive or inconclusive.
# How the values were obtained:
# [1] = Primary qHTS for small molecule stabilizers of the endoplasmic reticulum resident proteome: Secreted ER Calcium Modulated Protein (SERCaMP) assay (AID 1508630)
# How it was run: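 The SH-SY5Y reporter protocol was run at 3 concentrations up to 38.3 uM (primary) or 11 concentrations (follow-up): 16 h compound, 100 nM thapsigargin for 4 h, then extracellular luciferase luminescence.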
# [2] = A High-Content qHTS Against Drug Library for the Identification of Small Molecules that Inhibit DYT1 Early Onset Primary Dystonia-Associated Cell Pathology (AID 1645839; calls by dose curve; also: potency is read from the fitted curve at half-maximal effect)
# How it was run: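 High-content imaging quantified EGFP-TorsinA mislocalization in HEK293-derived cells inducibly expressing DYT1 mutant torsinA, after 48 h exposure to compound given together with tetracycline induction. Cell count served as a toxicity channel alongside %pathology.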
# [3] = biological target: Cytochrome P450 2D6 (Homo sapiens) (UniProt P10635); assay: Cytochrome P450 family 2 subfamily D member 6 (CYP2D6) small molecule antagonists: luciferase biochemical (cell-free) qHTS assay (AID 1645840; active = well fitted curve in the direction sought with a large enough effect in the repeat runs; an effect the other way counts as inactive or inconclusive; also: nearly all actives have a fitted effect of over 55% in size; also: potency is read from the fitted curve at half-maximal effect)
# How it was run: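 P450-Glo CYP2D6 system: proluciferin substrate converted by enzyme to luciferin, read by luminescence proportional to activity. Enzyme-substrate mix with compound 10 min at room temperature, then NADPH regeneration 1 h before detection reagent.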
# [4] = biological target: Cytochrome P450 2C9 (Homo sapiens) (UniProt P11712); assay: Cytochrome P450 family 2 subfamily C member 9 (CYP2C9) small molecule antagonists: luciferase biochemical (cell-free) qHTS assay (AID 1645842; active = well fitted curve in the direction sought with a large enough effect in the repeat runs; an effect the other way counts as inactive or inconclusive; also: nearly all actives have a fitted effect of over 55% in size; also: potency is read from the fitted curve at half-maximal effect)
# How it was run: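 P450-Glo CYP2C9 system: proluciferin substrate with enzyme in mix containing 0.4% BSA, 10 min at room temperature, then NADPH regeneration solution added and incubated 1 h at 37C. Detection reagent stopped reaction; luminescence read after 20 min as RLU.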
# [5] = Primary qHTS for inhibitors of nuclear receptor binding SET domain protein 2 (NSD2) in an RCH-ACV wild type WT cells (2C) (AID 1645877); also: nearly all actives have a fitted effect of over 70% in size; also: potency is read from the fitted curve at half-maximal effect
# [6] = Primary qHTS for inhibitors of nuclear receptor binding SET domain protein 2 (NSD2) in an isogenic RCH-ACV NSD2 p.E1099K mutant (9B) (AID 1645876); also: nearly all actives have a fitted effect of over 70% in size; also: potency is read from the fitted curve at half-maximal effect
# Chain of Cytochrome P450 2C9 (Homo sapiens) (P11712 whole entry, looked up): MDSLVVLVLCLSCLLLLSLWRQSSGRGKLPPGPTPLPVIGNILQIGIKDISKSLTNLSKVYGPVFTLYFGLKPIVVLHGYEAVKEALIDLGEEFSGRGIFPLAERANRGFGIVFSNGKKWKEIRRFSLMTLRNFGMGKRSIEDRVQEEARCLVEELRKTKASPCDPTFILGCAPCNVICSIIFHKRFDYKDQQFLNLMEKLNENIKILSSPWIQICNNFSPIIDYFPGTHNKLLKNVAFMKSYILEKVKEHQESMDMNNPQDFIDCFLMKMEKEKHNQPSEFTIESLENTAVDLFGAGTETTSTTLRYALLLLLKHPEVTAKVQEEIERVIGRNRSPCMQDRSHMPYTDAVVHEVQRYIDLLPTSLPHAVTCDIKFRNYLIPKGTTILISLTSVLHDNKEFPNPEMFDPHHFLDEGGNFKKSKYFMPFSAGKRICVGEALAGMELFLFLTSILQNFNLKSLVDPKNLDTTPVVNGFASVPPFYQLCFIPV
# Chain of Cytochrome P450 2D6 (Homo sapiens) (P10635 whole entry, looked up): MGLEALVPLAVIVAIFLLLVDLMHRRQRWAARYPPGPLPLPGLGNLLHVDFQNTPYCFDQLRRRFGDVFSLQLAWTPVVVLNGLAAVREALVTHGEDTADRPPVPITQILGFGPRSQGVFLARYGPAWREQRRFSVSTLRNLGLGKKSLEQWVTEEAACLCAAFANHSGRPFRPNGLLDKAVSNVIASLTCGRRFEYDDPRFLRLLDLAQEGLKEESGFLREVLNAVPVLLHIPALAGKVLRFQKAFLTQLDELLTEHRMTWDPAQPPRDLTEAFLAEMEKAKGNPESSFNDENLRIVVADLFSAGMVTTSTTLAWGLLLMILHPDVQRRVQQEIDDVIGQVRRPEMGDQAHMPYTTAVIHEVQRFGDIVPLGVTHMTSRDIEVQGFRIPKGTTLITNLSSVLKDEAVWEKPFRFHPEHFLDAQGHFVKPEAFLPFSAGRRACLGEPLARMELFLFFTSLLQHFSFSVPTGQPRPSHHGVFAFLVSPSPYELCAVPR
Structure (SMILES),Potency [1],Potency [2],Potency [3],Potency [4],Potency [5],Potency [6]
CC1(C)O[C@@H]2C[C@H]3[C@@H]4C[C@H](F)C5=CC(=O)CC[C@]5(C)[C@H]4[C@@H](O)C[C@]3(C)[C@]2(C(=O)CO)O1,inactive,inactive,inactive,inactive,9.4 nM (active),–
CC(=O)[C@H]1CC[C@H]2[C@@H]3C[C@H](C)C4=CC(=O)CC[C@]4(C)[C@H]3[C@@H](O)C[C@]12C,inactive,inactive,–,0.86 µM (active),–,–
CC1(C)O[C@@H]2C[C@H]3[C@@H]4C[C@H](F)C5=CC(=O)C=C[C@]5(C)[C@H]4[C@@H](O)C[C@]3(C)[C@]2(C(=O)CO)O1,inactive,inactive,inactive,–,16.6 nM (active),inactive
Cc1cc(=O)n(-c2ccccc2)n1C,inactive,inactive,inactive,–,inactive,inactive
CC(C)(C)NC(=O)[C@@H]1CN(Cc2cccnc2)CCN1C[C@@H](O)C[C@@H](Cc1ccccc1)C(=O)N[C@H]1c2ccccc2C[C@H]1O,inactive,inactive,–,inactive,inactive,inactive
Cc1nc2n(c(=O)c1CCN1CCC(c3noc4cc(F)ccc34)CC1)CCC[C@H]2O,inactive,inactive,12 µM (active),inactive,inactive,inactive
CC(=O)OCC(=O)[C@@]12N=C(C)O[C@@H]1C[C@H]1[C@@H]3CCC4=CC(=O)C=C[C@]4(C)[C@H]3[C@@H](O)C[C@@]12C,inactive,inactive,inactive,inactive,150 nM (active) and 417 nM (active),–
C[C@H]1C[C@H]2[C@@H]3CCC4=CC(=O)C=C[C@]4(C)[C@@]3(Cl)[C@@H](O)C[C@]2(C)[C@@]1(O)C(=O)CO,inactive,inactive,15.5 µM (active),17.4 µM (active),4.7 nM (active),–
O=C(O)CNC(=O)c1ccccc1,inactive,inactive,inactive,inactive,inactive,inactive
Cc1cc(O)c(C(C)C)cc1Cl,inactive,inactive,12.3 µM (active),21.9 µM (active),inactive,inactive
CCN(CCCCOC(=O)c1ccc(OC)c(OC)c1)C(C)Cc1ccc(OC)cc1 (stereo not given),inactive,inactive,–,inactive,–,–
C=CCc1ccc(O)c(OC)c1,inactive,inactive,inactive,–,inactive,inactive
C[C@]12CCC(=O)C=C1CC[C@H]1[C@@H]3CC[C@](O)(C(=O)CO)[C@@]3(C)C[C@H](O)[C@@]12F,inactive,inactive,inactive,inactive,10.6 nM (active),–
CC(=O)OCC(=O)[C@@]1(OC(C)=O)[C@@H](C)C[C@H]2[C@@H]3C[C@H](F)C4=CC(=O)C=C[C@]4(C)[C@@]3(F)[C@@H](O)C[C@@]21C,inactive,inactive,inactive,–,18.8 nM (active),–
Cc1c(C(N)=O)cc([N+](=O)[O-])cc1[N+](=O)[O-],inactive,inactive,inactive,inactive,inactive,inactive
CC(C)n1nc(-c2cc3cc(O)ccc3[nH]2)c2c(N)ncnc21,inactive,–,13.5 µM (active),1.95 µM (active) and 1.51 µM (active),47.3 nM (active) and 3.32 µM (active),29.9 nM (active) and 3.32 µM (active)
COc1cc(-c2ccc(=O)[nH]n2)ccc1OC(F)F,inactive,inactive,–,–,inactive,inactive
C[n+]1c2cc(N)ccc2cc2ccc(N)cc21 (tested in a mixture with another compound),inactive,–,11 µM (active),inactive,1190 nM (active),1.5 µM (active)
COc1cc2c(cc1OC)C(=O)C(CC1CCN(Cc3ccccc3)CC1)C2 (stereo not given),inactive,12.6 µM (active),–,–,21100 nM (active),–
Oc1c(I)cc(I)c2cccnc12,inactive,–,inactive,inactive,2110 nM (active),2.99 µM (active)
COc1cc2c(cc1OC)[C@@H]1CC(=O)[C@@H](CC(C)C)CN1CC2,inactive,inactive,–,15.5 µM (active),inactive,inactive
CC(=O)OCC(=O)[C@@]1(O)CC[C@H]2[C@@H]3CCC4=CC(=O)C=C[C@]4(C)[C@H]3[C@@H](O)C[C@@]21C,inactive,inactive,–,inactive,18.8 nM (active) and 183 nM (active),–
N[C@H](Cc1c[nH]c2ccccc12)C(=O)O,inactive,inactive,–,–,inactive,inactive
CC(C)(Oc1ccc(Cl)cc1)C(=O)O,inactive,inactive,–,–,inactive,inactive
C#C[C@]1(O)CC[C@H]2[C@@H]3CCc4cc(OC5CCCC5)ccc4[C@H]3CC[C@@]21C,inactive,–,inactive,8.71 µM (active),–,inactive
CC(Cc1ccccc1)(NC(=O)CN)c1ccccc1 (stereo not given),inactive,inactive,–,–,inactive,inactive
Oc1ccc(Cl)cc1Sc1cc(Cl)ccc1O,inactive,–,12.3 µM (active),12.3 µM (active),–,18.8 µM (active)
